Dicer inh: inhibitors of Dicer pre-microRNA processing, primary screen, biochemical, cat-ELCCA, chemiluminescence; Endoribonuclease Dicer (Homo sapiens), Q9UPY3; cat-ELCCA pre-miR-21 Dicer processing; stronger effect = higher value; z-score at 25 µM; 47,000 compounds, 6% hits; AID 1347074, 2019; in the data active means z-score above about 3, passing the limit was not always enough;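 further: higher signal means more uncleaved substrate so more Dicer inhibition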
Large screens that a line does not name were inactive; ! = repeats disagree. The entries come from a sample that favours hits as a whole.

O=C1c2cccc3c(N4CCOCC4)ccc(c23)C(=O)N1c1ccc(Cl)cc1	none
Cc1ccc(CNc2ncc(-c3ccc(F)cc3)n2C)cc1	none
COc1ccc(C2C3C(=O)N(c4ccc(F)cc4)C(=O)C3ON2c2ccccc2)cc1 (configuration not stated)	none
Cc1cn2c3ccccc3nc2n1CCO	none
CCOC(=O)C1=NOC2C(=O)N(c3ccc(OC)cc3)C(=O)C12 (configuration not stated)	none
Cn1c2c(c3ccccc31)/C(=N/OC(=O)c1ccc(C(C)(C)C)cc1)CCC2	none
N[C@@H](Cc1cc(I)c(Oc2cc(I)c(O)c(I)c2)c(I)c1)C(=O)O	Dicer inh 4.34
CCOc1cc(C2C(C(=O)OC(C)C)=C(C)NC3=C2C(=O)CC(c2ccccc2)C3)ccc1O (configuration not stated)	Dicer inh 11
CCCCc1c(O)nc(SCCN2CCOCC2)n(-c2ccccc2)c1=O	none
CC1=CC(C)C2COC(c3ccccc3O)C1C2C (configuration not stated)	none
NNC(=O)CN1C(=O)CSc2ccc(C(F)(F)F)cc21	Dicer inh 6.23
NC(=O)C1c2ccccc2Oc2ccccc21	none
O=C1C2ON(c3ccccc3)C(c3ccncc3)C2C(=O)N1c1cccc(Cl)c1 (configuration not stated)	none
COc1cccc(CNc2ncc(-c3ccc(Br)cc3)n2C)c1	none
O=C1/C(=C/c2ccc(-c3cc(C(F)(F)F)cc(C(F)(F)F)c3)o2)Cc2ccccc21	none
CCOC(=O)C(NC(=O)c1cccc(Cl)c1)(Nc1cccc(C(F)(F)F)c1)C(F)(F)F (configuration not stated)	none
CC(C)CNC(=O)N1c2ccccc2Sc2ccccc21	none
CSCCC1Oc2ccc(Cl)cc2C2CC(c3ccccc3O)=NN12 (configuration not stated)	none
CN(C)c1ccc(C(=O)CC2(O)C(=O)N(Cc3ccc(Cl)cc3)c3ccccc32)cc1 (configuration not stated)	none
COc1ccc(N2C(=O)CC(NCCc3c[nH]c4ccc(Cl)cc34)C2=O)cc1 (configuration not stated)	none
COc1ccc(-c2nnc(SCc3ccc(F)cc3)o2)c(OC)c1	none
O=C(Nc1ccc(F)c(Cl)c1)Oc1ccccc1	none
O=C(NC(=O)c1c(Cl)cccc1Cl)Nc1c(F)cc(F)cc1Br	none
Cc1nc(-c2ccc(S(=O)(=O)NCCNC(=O)OC(C)(C)C)s2)cs1	none
COc1ccc(-c2noc(COc3ccc(Cl)cc3)n2)cc1	none
CCn1c(SCC(=O)c2ccccc2)nnc1-c1oc2nc(-c3ccccc3)cc(-c3ccco3)c2c1N	none
CCSCCOC(=O)C1=C(C)NC2=C(C(=O)CCC2)C1c1ccc(OC)cc1OC (configuration not stated)	none
Cn1ncc(Br)c1NC(=O)c1ccc(Cl)cc1	none
c1ccc2c(c1)CCCc1cc(NCCN3CCOCC3)nnc1-2	none
COc1ccccc1N1C(=O)C2C3C=CC(CC3)C2C1=O (configuration not stated)	none
O=C1CC(c2cccc(O)c2)Nc2ccc3ccccc3c21 (configuration not stated)	none
O=C(Nc1ccncc1)c1cc(-c2ccc(Cl)cc2)oc1C(F)(F)F	none
Cc1ccccc1-c1nc(NC(=O)CSc2nnc3ccccn23)ns1	Dicer inh 3.51
COc1ccc2nc(C)cc(Nc3ccc(Cl)cc3)c2c1	Dicer inh 3.06
O=c1c(Cc2ccc(Cl)c(Cl)c2)c(-c2ccccc2)sc2ccccc12	none
O=C(Nc1ccc2c(c1)CS(=O)(=O)C2)c1cccs1	none
O=C(CN1C(=O)C2CCCCC2C1=O)N1CCN(c2ccc(F)cc2)CC1 (configuration not stated)	Dicer inh 6.52
CCOc1ccc(/C(O)=C2/C(=O)C(=O)N(CCCOC)C23C(=O)N(CC)c2ccccc23)cc1 (configuration not stated)	none
COc1ccc(OC)c(C2SCCN2S(=O)(=O)c2ccc(-c3ccccc3)cc2)c1 (configuration not stated)	none
COC(=O)CN(c1nc(C)cc(OC)n1)S(=O)(=O)c1ccccc1	none
O=C(OCC#CCOC(=O)c1cccnc1)c1cccnc1	none
OCCCNNC(=S)Nc1ccc(Cl)cc1Cl	none
Oc1cc2c(cc1C(c1ccc(C(F)(F)F)cc1)N1CCOCC1)OCO2 (configuration not stated)	Dicer inh 6.47
CC(C)(C)c1cc2nc(C(F)(F)F)cc(NNC(=O)Nc3ccccc3)n2n1	none
N#Cc1ccc(-c2ccc3c(c2)OCCO3)[nH]c1=S	none
CC(=O)c1ccc(SC(C)C)c([N+](=O)[O-])c1	none
Oc1ccccc1C1=NN2C(C1)c1cc(Cl)ccc1OC2c1cccnc1 (configuration not stated)	none
C#CCSc1nnnn1-c1c(C)cc(C)cc1C	none
CCOC(=O)CCCN1C(=O)c2cccc3cccc(c23)C1=O	Dicer inh 5.3
NCCc1nnc(SCc2ccccc2Cl)o1	none
Cc1ccc(C2=NN3C(C2)c2ccccc2OC3c2ccncc2)cc1 (configuration not stated)	Dicer inh 6.88
CCC(C)OC(=O)C1=C(C)NC2=C(C(=O)CC(c3ccccc3)C2)C1c1ccc(O)cc1 (configuration not stated)	none
COc1ccccc1-c1nc2ccccc2c(=O)o1	none
Cc1ccccc1OCc1nc(C#N)c(N2CC(C)OC(C)C2)o1 (configuration not stated)	none
CCOC(=O)C1=NN(c2ccc([N+](=O)[O-])cc2)C(C(=O)OCC)=NN1c1ccc([N+](=O)[O-])cc1	none
CCCCOC(=O)C1=C(C)NC2=C(C(=O)CCC2)C1c1ccc(Br)cc1 (configuration not stated)	none
NNC(=S)Nc1cccc(Cl)c1Cl	Dicer inh 4.3
CC[n+]1c(/C=C/c2ccc(N(C)C)cc2)ccn1-c1ccccc1	Dicer inh 3.33
CC(C)(Oc1ccc2ccccc2c1)C(=O)O	none
C=CCOc1ccc(C2N3CC4(C)CN2CC(C)(C3)C4=O)cc1 (configuration not stated)	none
CSc1nc2c(Cl)cccc2c2c1c(=O)n(Cc1ccc(Cl)cc1)n2C	none
COc1ccc(C(Nc2cc(C)ccn2)c2ccc3cccnc3c2O)cc1OC (configuration not stated)	Dicer inh 11
COc1ccc(S(=O)(=O)N2CCSC2c2ccccc2OC)cc1 (configuration not stated)	none
COc1ccccc1C1N(c2ccccc2)OC(=O)N1c1ccccc1 (configuration not stated)	none
Cc1c(C)c(C)c(C(=O)c2ccccc2C(=O)O)c(C)c1C	none
CCSCCOC(=O)C1=C(C)NC2=C(C(=O)CCC2)C1c1ccc(F)cc1 (configuration not stated)	Dicer inh 6.41
COc1ccc(O)c(-c2cc(C(F)(F)F)nc(-c3ccccc3)n2)c1	none
Cn1c2c(c(=O)[nH]c1=O)C(c1ccc(Br)cc1)C1=C(N2)c2ccccc2C1=O (configuration not stated)	none
COc1ccc(/C(C#N)=C/c2cn[nH]c2)cc1	none
FC(F)(F)c1[nH]ncc1-c1nnnn1-c1ccccc1	Dicer inh 3.3
Cc1ccc(C2CC(=O)C3=C(C2)Nc2ccccc2NC3c2ccncc2)cc1 (configuration not stated)	none
CC1=CC(C)(C)N(C(=O)CN2C(=O)C3CCCCC3C2=O)c2ccccc21 (configuration not stated)	none
Cc1nc2nc(C(C)C)cc(=O)n2[nH]1	none
CCn1nc(C)c(Br)c1C(=O)NNC(=O)c1ncc(C(F)(F)F)cc1Cl	none
COc1ccc(C2NC(=O)c3c(sc4c3CCN(C)C4)N2)cc1 (configuration not stated)	none
O=c1cc(-c2ccc(O)c(O)c2)oc2cc(O)cc(O)c12	Dicer inh 12
Cc1ccc(C2Nc3nonc3NC3=C2C(=O)CC(C)(C)C3)o1 (configuration not stated)	none
O=C(CCSc1nnc2ccccn12)Nc1cccc(-c2nc3ccccc3s2)c1	Dicer inh 6.1
CN(C)C(=O)c1cc(Br)cc2c1OCC2	none
COc1ccc(C)cc1NC(c1cccnc1)c1ccc2cccnc2c1O (configuration not stated)	none
O=[N+]([O-])c1ccc2c(c1)S(=O)(=O)CC2SCc1ccccc1 (configuration not stated)	none
N=C(N)SCc1ccccc1Cl	none
COC(=O)C1=C(C)NC2=C(C(=O)CC(C)(C)C2)C1c1ccccc1OC(C)C (configuration not stated)	none
CN(C)c1ccc(/C=C/c2noc(-c3ccccc3O)n2)cc1	Dicer inh 5.85
COCCCN=C1NC(=O)C(CC(=O)Nc2cc(Cl)ccc2Cl)S1 (configuration not stated)	none
CC(=O)Nc1ccc(S(=O)(=O)Nc2ncccn2)cc1	none

Screens (PubChem)
